# A selection: hits, their analogues and other compounds. The true share with any hit is near 3.1%.
# mIDH1 inhibitor – inhibitors of human mutant IDH1 R132H. O75874. IDH1-R132H enzyme, NADPH consumption, diaphorase/resazurin fluorescence. Potency, µM (top dose mostly 76.6 µM), usual class: inhibitors. actives 0.093% (n = 390,000); further: nearly all actives have a fitted effect of over 65% in size
#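 IDH1-R132H (0.5 ug/mL dispensed) in pH 7.5 Tris buffer was preincubated 30 min with compound, then given a substrate mix of 0.016 mM NADPH and 2 mM alpha-KG for 80 min at room temperature; remaining NADPH was read by diaphorase/resazurin fluorescence.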
# Mito fusion yeast – blocks mitochondrial division or promotes mitochondrial fusion; S. cerevisiae fusion-defective mutant growth rescue, CellTiterGlo 48 h; actives 0.23% (n = 320,000); AID 485298; Potency, µM (titrated, usually from 46.1 µM), most hits filed as activators; further: nearly all actives have a fitted effect of over 45% in size
#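 Luminescent cell viability in 1536-well qHTS format served as the measure of rescued growth in ts fusion-mutant S. cerevisiae cultured on non-fermentable YPEG for 48 hours at 37C.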
# TrxR1 substrate – rat thioredoxin reductase 1 substrate activity; purified TrxR1 substrate turnover, NADPH consumption readout; Potency, µM (highest dose often 114 µM); actives 0.01% (n = 390,000); further: nearly all actives have a fitted effect of over 50% in size
# Target sequence (O89049 whole entry, looked up): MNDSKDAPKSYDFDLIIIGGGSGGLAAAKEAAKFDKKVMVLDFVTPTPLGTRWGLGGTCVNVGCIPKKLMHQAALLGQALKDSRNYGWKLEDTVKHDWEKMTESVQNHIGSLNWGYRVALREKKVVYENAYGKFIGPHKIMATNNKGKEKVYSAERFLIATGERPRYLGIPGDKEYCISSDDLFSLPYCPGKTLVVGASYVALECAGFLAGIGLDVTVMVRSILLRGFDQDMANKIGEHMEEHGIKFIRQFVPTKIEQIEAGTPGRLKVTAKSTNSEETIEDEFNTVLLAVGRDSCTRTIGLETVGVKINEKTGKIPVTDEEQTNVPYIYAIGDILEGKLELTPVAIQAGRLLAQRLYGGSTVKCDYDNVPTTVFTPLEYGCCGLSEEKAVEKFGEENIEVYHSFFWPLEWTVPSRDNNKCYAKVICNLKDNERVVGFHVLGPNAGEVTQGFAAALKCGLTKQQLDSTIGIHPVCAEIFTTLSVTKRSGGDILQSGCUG
#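 Rat TrxR1, dispensed at 90 nM, was prereduced with 400 uM NADPH (final) for 5 min at ~22 deg C, then incubated with compound 15 min before 400 uM selenite. A first-read NADPH fluorescence drop versus no-compound background flagged substrates.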
# Nrf2 block – blocks Nrf2 signaling; A549 ARE-Fluc reporter, luciferase luminescence, 18-24 h; Potency, µM (top dose mostly 46 µM), usual class: inhibitors; actives 2.1% (n = 360,000); AID 504444; further: nearly all actives have a fitted effect of over 60% in size
#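 Nrf2 function is reported as luminescence of an ARE-controlled luciferase in A549 cells. Compounds were tested at several concentrations, and a CellTiter-Fluor read on the same wells flagged cytotoxicity.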
# A549 tox – A549 cytotoxicity, counter-screen for Nrf2 inhibitors; actives 0.16% (n = 390,000); A549 ARE-Fluc cells, CellTiter-Fluor viability, 18-24 h; AID 504648; Potency, µM (titrated, usually from 46 µM), usual class: inhibitors
#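 A549 ARE_Fluc cells in 5% FBS OPTI-MEM were exposed to compounds in concentration-response for 18-24 h at 37 deg C. Viability was read by CellTiter-Fluor fluorescence (Ex 405/Em 525) after 30 min, before the luciferase read.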
# TrxR1 inh – rat TrxR1 inhibition | Potency, µM (series often up to 114 µM), actives largely listed as inhibitors | recombinant rTrxR1, NADPH fluorescence consumption, selenite substrate | actives 1% (n = 390,000) | O89049; further: nearly all actives have a fitted effect of over 65% in size
#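 Rat TrxR1 (90 nM in the dispensed reagent) was pre-reduced with 400 uM NADPH for 5 min at room temperature, then incubated with compound for 15 min. After 400 uM selenite was added, NADPH fluorescence (Ex 340/Em 450 nm) was followed for 8 min.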
# Numbers stand for hits; i = inactive; ? = inconclusive; nt = not tested or not shown; ! = a repeat was not active; [ ] = remark or other dose. The call rests on the fitted dose curve; in most records, active means well fitted curve in the direction sought with a large enough effect; inconclusive means small, poorly fitted or top-dose-only effect, or another doubt; inactive means no such curve, though single readings can be large; an effect the other way counts as inactive or inconclusive.
SMILES,mIDH1 inhibitor,Mito fusion yeast,TrxR1 substrate,Nrf2 block,A549 tox,TrxR1 inh
Cc1cc(C)cc(NC(=O)c2cn3c4c(ccc(Cl)c4c2=O)OC(C)C3)c1 (stereo not drawn),i,nt,i,?,i,i
COc1ccc(C2=Nn3c(nnc3-c3ccccc3C)SC2)cc1,nt,nt,nt,i,i,nt
COc1ccc(S(=O)(=O)N/N=C\c2ccc([N+](=O)[O-])o2)c(OC)c1,i,i,i,i,i,35µM
CN(C)S(=O)(=O)N(CC(=O)Nc1ccc(Br)cc1F)c1ccccc1,i,nt,i,i,i,i
Cc1ccc(Cl)cc1N1CCN(C(=O)Cc2cn(C)c3ccccc23)CC1,i,?,i,?,i,i
CCOC(=O)/C(C#N)=C1\Nc2ccccc2N=C1N(CC(C)C)CC(C)C,i,i,i,i,i,i
N#Cc1nc(Nc2cc(F)cc(F)c2)c2ncn(C3CCCC3)c2n1,nt,nt,nt,?,i,nt
Cc1ccc(C)c(NC(=O)CSc2nnc(CNC(=O)c3ccccc3)n2-c2ccccc2)c1,i,nt,i,i,i,i
CCOC(=O)c1c(-c2ccc(Br)cc2)csc1NC(=O)c1ccccc1F,i,nt,i,i,i,i
CSc1ccccc1OCc1cc(C(=O)N2CCc3c(Cl)cccc3C2)no1,i,i,i,9.2µM,i,i
CC1(C)N=C(SCC(=O)Nc2ccc(Cl)cc2)C(c2ccccc2)=N1,i,i,i,i,i,i
COc1ccc(OC)c(N(C)S(=O)(=O)c2ccc3c(c2)NC(=O)CC(=O)N3)c1,i,nt,i,i,i,i
CCn1cc2nc(SCc3cccc(C)c3)n(CCc3ccccc3)c(=O)c2n1,i,nt,i,?,i,i
COc1ccc(Nc2nc3nonc3nc2N2CCCCC2)cc1,i,i,i,26µM,i,i
COCCCNC(=O)CN1C(=O)c2c(c3ccccc3n2C)C1c1ccc(OC)cc1 (stereo not drawn),i,nt,i,i,i,i
Cc1ccc(CNC(=O)c2nc(SCc3ccccc3F)ncc2Cl)cc1,i,nt,i,i,i,i
CN(c1cccc(NC(=O)c2ccc(Cl)c(S(=O)(=O)Nc3ccccc3)c2)c1)S(C)(=O)=O,i,i,i,21µM,i,i
Cc1ccc(C(=O)N/C(=C\c2ccc(Br)cc2)c2nc(=S)[nH][nH]2)cc1,i,i,i,?,25.9µM,i
COC(=O)c1ccc(C2NC(c3ccc4c(c3)OCO4)=CC(c3ccccc3O)N2)cc1 (stereo not drawn),nt,nt,i,i,i,i
C=CCn1c(SCc2csc(C)n2)nc2sc3c(c2c1=O)CCCCC3,i,i,i,?,nt,i
Cc1ccccc1Cn1c(=O)n(Cc2ccc3c(c2)OCO3)c(=O)c2oc3ccccc3c21,i,nt,i,?,i,i
COc1cc(NC(=O)c2ccccc2-c2ccccc2)cc(OC)c1OC,nt,i,nt,nt,nt,nt
COc1cc(F)c(S(=O)(=O)N2CCN(S(=O)(=O)c3cccs3)CC2)c(F)c1,nt,nt,nt,i,i,nt
COc1cc(/C=N/Nc2snc(SC)c2C#N)cc(OC)c1OC,i,i,i,4.6µM,i,i
CCOc1ccc(-c2nc(S(=O)(=O)c3ccccc3)c(N3CCC(C(N)=O)CC3)o2)cc1,i,i,i,i,i,44.7µM
SMILES,mIDH1 inhibitor,Mito fusion yeast,TrxR1 substrate,Nrf2 block,A549 tox,TrxR1 inh
Clc1ccc(CN(CCCNc2ncnc(NCCCc3cnc[nH]3)n2)c2ccc(Br)cn2)cc1Cl,nt,nt,nt,?,i,nt
O=C(CSc1nnc2scc(-c3ccccc3)n12)Nc1nsc(-c2ccccc2)n1,i,i,i,16.4µM,i,i
COc1ccc(NC(=O)c2c(Nc3ccccc3)sc(C(=O)c3ccc(F)cc3)c2N)cc1,i,i,i,?,i,i
COc1ccccc1N1CCN(CC(=O)Nc2nccs2)CC1,i,i,i,i,i,i
COC(=O)c1[nH]c2ccccc2c1NC(=O)CN1CCN(c2cccc(OC)c2)C(C)C1 (stereo not drawn),i,i,i,26µM,i,i
COc1ccc(S(=O)(=O)N2CCOCC2)cc1NC(=O)Cc1c(Cl)cccc1Cl,i,i,i,i,i,i
Cc1ccnc(OC(C(=O)O)C(OCc2ccccc2)(c2ccccc2)c2ccc(C(F)(F)F)cc2)n1 (stereo not drawn),i,i,i,10µM,i,i
Cc1nc(-c2ccc(C(=O)Nc3cccc(Br)c3)cc2)cs1,i,i,i,11.6µM,?,i
COc1cccc(NC(=O)c2ccc(CNS(=O)(=O)c3ccc4c(c3)C(C)(C)C(=O)N4C)cc2)c1,i,nt,i,16µM,i,i
COc1ccc(C2C(C#N)=C(N)N(c3cccnc3)C3=C2C(=O)CC(C)(C)C3)cc1OC (stereo not drawn),i,nt,i,i,i,18µM
CC(=O)c1c(C)[nH]c(C(=O)OCC(=O)Nc2ccc3c(c2)OCCO3)c1C,i,nt,i,16.4µM,i,i
Cc1ccnc(NC(c2ccccc2)c2ccc3cccnc3c2O)c1 (stereo not drawn),i,nt,i,?,i,i
COC(=O)c1cc(C)nc2c1C(=O)C(=O)C=C2N1CCOCC1,i,i,35µM,16µM,?,i
CCC(=O)N1CCc2cc(S(=O)(=O)NC(C(=O)NCCc3ccccc3)C(C)C)ccc21 (stereo not drawn),i,nt,i,i,i,i
COC(=O)[C@@]1(Cc2ccc(OC)cc2)[C@@H]2C(=CC(=O)[C@H]2CC(=O)C(=O)N(C)C)CN1C(=O)c1ccccc1,i,i,i,?,i,i
Cc1c(CCC(=O)O)c(=O)oc2cc3occ(C(C)(C)C)c3cc12,i,i,i,18.4µM,i,i
O=c1c2ccccc2nc(/C=C/c2ccc([N+](=O)[O-])o2)n1CCCO,i,i,i,20.6µM,23.1µM,?
COc1ccc(-c2csc(NC(=O)c3ccccc3F)c2C(=O)O)cc1,i,i,i,13µM,i,i
COCCn1c(=S)[nH]c2cc(C(=O)N3CCN(C4CCCCC4)CC3)ccc2c1=O,i,nt,nt,nt,nt,nt
CCC(=O)C1=C(c2ccc(OC)c(OC)c2)N(C(=O)CC)n2c(CC)nnc2S1,?,nt,i,23µM,i,i
O=C(O)Cc1c[nH]c2ccc(O)cc12,i,i,i,i,i,11µM!
COc1cc(C2CC(c3cccs3)=NN2C(=O)CCl)ccc1OC(F)F (stereo not drawn),i,i,i,i,i,7.9µM
C/C(CCc1oc2c(Br)cc(Br)cc2c1-c1ccc(C)o1)=N\O,i,i,i,?,i,25µM
Cc1ccc(NC(=O)CN2C(=O)COc3ccc(S(=O)(=O)N4CCCC4)cc32)cc1C,i,i,i,i,i,i
O=C(Nc1cccc2ccccc12)c1cnn2c1NC(=C1CC1)C=C2C(F)F,nt,nt,i,nt,nt,i
O=C(C1COc2ccccc2O1)N1CCN(c2ccc([N+](=O)[O-])cc2)CC1 (stereo not drawn),i,nt,i,?,?,1.4µM

# From PubChem BioAssay
